# Rows were chosen to be rich in hits. Some 27% of all compounds tested hit in one or more screens of this group.
# CYP2C19 act – increases human CYP2C19 enzyme activity; 96,000 tested, under 10 active; AID 1025; P33261; activation factor at 5 µM; recombinant CYP2C19, luciferin-H EGE luminescence; stronger effect = higher value; 0 = fully inhibited enzyme, 1 = untreated enzyme;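 active means activation factor of at least 2 at 5 µM in the primary screen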
# CYP2C9 activ – CYP2C9 (human) activation; P11712; recombinant CYP2C9, luciferin-H conversion, luminescence; stronger effect = higher value; factor 1 = untreated enzyme, 0 = blocked; activation factor at 5 µM; AID 1024; 96,000 tested, 1.4% active;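 active means activation factor of 2 or more for CYP2C9 at a 5 µM dose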
# Target sequence (P11712 whole entry, looked up): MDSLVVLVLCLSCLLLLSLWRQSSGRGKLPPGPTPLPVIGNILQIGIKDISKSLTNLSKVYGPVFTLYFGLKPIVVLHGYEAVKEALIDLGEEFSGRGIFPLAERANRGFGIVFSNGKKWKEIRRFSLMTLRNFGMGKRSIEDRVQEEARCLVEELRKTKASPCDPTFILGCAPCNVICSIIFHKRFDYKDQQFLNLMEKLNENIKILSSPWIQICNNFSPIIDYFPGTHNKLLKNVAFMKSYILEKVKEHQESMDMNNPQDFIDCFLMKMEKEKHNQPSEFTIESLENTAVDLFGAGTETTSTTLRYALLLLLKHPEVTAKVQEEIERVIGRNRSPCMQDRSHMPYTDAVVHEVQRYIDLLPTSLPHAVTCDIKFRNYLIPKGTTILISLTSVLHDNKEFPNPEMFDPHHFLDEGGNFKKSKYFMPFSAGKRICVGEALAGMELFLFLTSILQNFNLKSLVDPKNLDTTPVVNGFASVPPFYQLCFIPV
# sEH act – increases human soluble epoxide hydrolase activity; AID 717; 91,000 tested, 0.04% active; activation, % at 2 µM; purified human sEH enzymatic activity, activator screen; in the data active means activation above about 37%
# CYP2C19 inh – blocks human cytochrome P450 2C19; inhibition, % at 5 µM; 96,000 tested, 21% active; CYP2C19 Supersomes, luciferin-H EGE luminescence, 30 min; P33261;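 active means CYP2C19 inhibition above a set limit at 5 µM in the primary screen, cut at about 50% in these data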
# CYP2C9 inhib – human CYP2C9 inhibition; P11712; CYP2C9 Supersomes, luciferin-H conversion, luminescence; inhibition, % at 5 µM; 96,000 tested, 20% active; AID 777;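 active means blocking of liver enzyme CYP2C9 beyond about 50% at 5 µM, limit read from the data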
# sEH inh – blocks human soluble epoxide hydrolase activity; AID 707; 91,000 tested, 0.34% active; P34913; inhibition, % at 2 µM; recombinant human sEH enzymatic activity assay; in the data active means inhibition above about 80%
# A number is an active result; 0 = inactive; - = no result given.
SMILES,CYP2C19 act,CYP2C9 activ,sEH act,CYP2C19 inh,CYP2C9 inhib,sEH inh
O=c1oc(-c2cccs2)nc2c1cnn2-c1ccccc1,0,0,-,0,0,-
CCCOc1ccc(CC(=O)NCC2(c3ccccc3)CCOCC2)cc1OC,0,0,0,0,0,0
O=C(c1ccc2c(c1)OCCO2)C1CCN(C(=O)c2ccc(F)cc2)CC1,0,0,0,72.5,50.3,0
Cc1onc(-c2c(Cl)cccc2Cl)c1C(=O)N1CCc2ccccc21,0,0,0,88,85,0
Cc1sc(=NC(=O)c2ccco2)n(C)c1-c1ccccc1,0,0,0,0,65.2,0
Cc1ccc(NC(=O)CSCC(=O)N2c3ccccc3CCc3ccccc32)cc1,0,0,0,54,63,0
O=C(NC1CCCCC1)C(c1ccco1)N(C(=O)c1csnn1)C1CCCC1 (stereo unspecified),0,0,0,0,0,0
CC(C(=O)c1ccccc1)n1cnc2ccccc2c1=O (stereo unspecified),0,0,0,0,0,0
Cc1cc(C(F)(F)F)nn1CC(=O)NNC(=S)Nc1cccc(Cl)c1,0,0,0,0,0,0
O=C(COC(=O)c1cccnc1)c1ccc(Cl)c(Cl)c1,0,0,0,77,0,0
COC(=O)C(C)Sc1nc2c(c(-c3ccc(OC)cc3)c1C#N)-c1ccccc1C2=O (stereo unspecified),-,-,0,-,-,0
O=C(CSc1ncccn1)NCc1ccccc1Cl,0,0,0,74.9,0,0
N#C/C(=C\c1ccc(F)cc1)c1n[nH]c(Cn2cncn2)n1,0,0,0,0,58.4,0
COc1ccc2c3c(cccc13)NN=C2C,-,-,0,-,-,0
CC(C)COn1c(=S)[nH]c2ccccc2c1=O,0,0,0,58.9,0,0
COc1cc2nc(CN3CCN(c4ncc(C(F)(F)F)cc4Cl)CC3)[nH]c(=O)c2cc1OC,0,0,-,0,0,-
O=C(NCc1ccc(Cl)cc1)c1cccnc1,0,0,0,65.9,0,0
O=C1c2ccccc2C(=O)N1CC1c2ccccc2CCN1C(=O)N1CCOCC1 (stereo unspecified),0,0,0,0,0,0
COc1cc(CNc2ccccc2SC)cc(OC)c1OC,0,0,0,95,89,0
Cc1onc(-c2ccccc2)c1C(=O)Nc1ccc2c(c1)OCO2,0,0,0,99,79,0
NC(=O)c1ccccc1-c1nc(-c2ccccc2)no1,0,0,-,0,0,-
Cc1cccc(-n2cnc(C(=O)N/N=C\c3ccc(Br)cc3)c2)n1,0,0,0,0,0,0
CCOC(=O)CSCC(=O)Nc1ccc(S(=O)(=O)N2CCCCC2)cc1,0,0,0,76.9,88.0,0
O=C1CCCN1CCCNc1ccc(S(=O)(=O)N2CCCCC2)cn1,0,0,0,0,0,0
Cc1cccc(NC(=O)C2CCN(S(=O)(=O)c3cccc4cccnc34)CC2)n1,0,2.3,0,78,0,0
SMILES,CYP2C19 act,CYP2C9 activ,sEH act,CYP2C19 inh,CYP2C9 inhib,sEH inh
Nc1nc2sc3c(c2c(=O)s1)CCCC3,0,0,0,0,80,0
O=[N+]([O-])c1cccc(/C=C/c2nc3ccc([N+](=O)[O-])cc3[nH]2)c1,0,0,0,0,0,0
Fc1ccccc1Cn1nnc2c(-n3ccnc3)ncnc21,0,0,-,99,91,-
COc1cccc(C2C=C(c3ccc(OC)cc3OC)Nc3nnnn32)c1 (stereo unspecified),0,0,0,58,77,0
O=C(C1CCCO1)N(c1cccc(Cl)c1)C1C=CS(=O)(=O)C1 (stereo unspecified),0,0,-,0,0,-
CCn1c(SCC(=O)N2CCCc3ccccc32)nnc1-c1c[nH]c2ccccc12,0,0,0,76,0,0
CCOc1cc(S(=O)(=O)N2CCC(Cc3ccccc3)CC2)c(OCC)cc1-n1cnnn1,0,0,-,53,73,-
O=C(CSc1nnc(-c2cccs2)n1CC1CCCO1)c1cc2ccccc2o1 (stereo unspecified),0,0,0,0,0,0
Cn1c(NC(=O)C2c3ccccc3Oc3ccccc32)cc(=O)n(C)c1=O,0,0,0,0,0,0
CC(NC(=O)Nc1nnc(C(F)(F)F)s1)(C(F)(F)F)C(F)(F)F,0,0,0,0,65.6,0
CC(Nc1cc(=O)n(C)c(=O)[nH]1)c1ccccc1 (stereo unspecified),0,0,0,0,0,0
COc1ccccc1NC(=O)CN1CCN(C2c3ccccc3-c3ccccc32)CC1,0,0,0,81,96,0
COCCn1nnnc1C(c1ccc(OC)c(OC)c1)N1CCc2ccccc21 (stereo unspecified),0,0,0,74,69,0
Cc1cc(C)c(NC(=O)CN2C(=O)NC3(CCOc4ccccc43)C2=O)c(C)c1 (stereo unspecified),0,0,0,0,0,0
N#Cc1nc(-c2ccccc2F)oc1NCc1ccccc1,0,0,0,0,66.0,0
CCc1ccccc1OCCOc1ccc(C)cc1OC,0,0,0,0,0,0
Cc1cc(=O)oc2cc(OCC(=O)N3CCCC(C)C3)ccc12 (stereo unspecified),0,0,0,0,0,0
Cc1ccccc1Nc1nc(Nc2ccccc2C)nc(SC2=NCCS2)n1,0,0,0,54,77,0
O=C(NCC(=O)N(c1cccnc1)C(C(=O)NCc1ccco1)c1ccccc1)c1ccco1 (stereo unspecified),0,0,0,0,0,0
CCOC(=O)C1CCc2sc(N)c(C#N)c21 (stereo unspecified),0,0,0,0,0,0
Nc1nnc(N2CCc3ccccc32)s1,0,0,-,0,0,-
CCn1c(SCCC(=O)Nc2ccccc2)nnc1-c1ccc(OC)cc1,0,0,0,93,62,0
CS(=O)(=O)N1CCN(C(=O)c2ccccc2F)CC1,0,0,0,57,0,0
COc1ccccc1N1C(=O)CC(Sc2nc(C)cc(C)n2)C1=O (stereo unspecified),0,0,-,0,0,-
CCN1C(=O)c2ccc(C(=O)NCc3ccccc3)cc2C1=O,0,0,0,0,0,0
SMILES,CYP2C19 act,CYP2C9 activ,sEH act,CYP2C19 inh,CYP2C9 inhib,sEH inh
COc1ccc(C2C3=C(CC(C)(C)CC3=O)Nc3cc4c(cc32)OCO4)cc1 (stereo unspecified),0,0,0,0,70,0
CC1(C)CC(=O)N(CC(=O)NC2CCCC2)c2ccccc2S1(=O)=O,0,0,-,0,0,-
CCN1c2ccccc2NC2C1C(C(C)=O)C(=O)N2c1ccc(Cl)cc1 (stereo unspecified),0,0,0,92,79,0
Cc1c(C(=O)N2CCOCC2)oc2ccc(S(=O)(=O)N3CCCC3)cc12,-,-,0,-,-,0
COc1ccc(NC(=O)CN2CCN(C3c4ccccc4-c4ccccc43)CC2)c(OC)c1,0,0,0,88,97,0
COc1ccc(NCc2cc3ccccc3[nH]c2=O)cc1,0,0,0,82,0,0
COc1ccccc1CN1CC(C(=O)N2CCN(c3ccc(F)cc3)CC2)CC1=O (stereo unspecified),0,0,0,0,0,0
COc1ccc(-c2nc(C)ncc2N=Nc2ccccc2)cc1,0,0,0,0,61.4,0

# From PubChem BioAssay
